Source: PMC4336329 (PLoS ONE, 2015)
In all, about 310,000 compounds went through this assay and about 14,000 (4.5%) showed an effect of 50% or more. The effect is printed as a negative number. The sample holds strong results, similar compounds and a random draw of the others, so the mix is not that of the screen.

Target: human ether-à-go-go-related gene (hERG) potassium channel (human, UniProt Q12809)
Experiment: primary screen, population patch clamp on CHO cells stably expressing hERG; higher = less effect of the substance
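Also: peak tail current of the secondary pulse compared with the same well before compound.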

Chain of human ether-à-go-go-related gene (hERG) potassium channel (Q12809 whole entry, looked up): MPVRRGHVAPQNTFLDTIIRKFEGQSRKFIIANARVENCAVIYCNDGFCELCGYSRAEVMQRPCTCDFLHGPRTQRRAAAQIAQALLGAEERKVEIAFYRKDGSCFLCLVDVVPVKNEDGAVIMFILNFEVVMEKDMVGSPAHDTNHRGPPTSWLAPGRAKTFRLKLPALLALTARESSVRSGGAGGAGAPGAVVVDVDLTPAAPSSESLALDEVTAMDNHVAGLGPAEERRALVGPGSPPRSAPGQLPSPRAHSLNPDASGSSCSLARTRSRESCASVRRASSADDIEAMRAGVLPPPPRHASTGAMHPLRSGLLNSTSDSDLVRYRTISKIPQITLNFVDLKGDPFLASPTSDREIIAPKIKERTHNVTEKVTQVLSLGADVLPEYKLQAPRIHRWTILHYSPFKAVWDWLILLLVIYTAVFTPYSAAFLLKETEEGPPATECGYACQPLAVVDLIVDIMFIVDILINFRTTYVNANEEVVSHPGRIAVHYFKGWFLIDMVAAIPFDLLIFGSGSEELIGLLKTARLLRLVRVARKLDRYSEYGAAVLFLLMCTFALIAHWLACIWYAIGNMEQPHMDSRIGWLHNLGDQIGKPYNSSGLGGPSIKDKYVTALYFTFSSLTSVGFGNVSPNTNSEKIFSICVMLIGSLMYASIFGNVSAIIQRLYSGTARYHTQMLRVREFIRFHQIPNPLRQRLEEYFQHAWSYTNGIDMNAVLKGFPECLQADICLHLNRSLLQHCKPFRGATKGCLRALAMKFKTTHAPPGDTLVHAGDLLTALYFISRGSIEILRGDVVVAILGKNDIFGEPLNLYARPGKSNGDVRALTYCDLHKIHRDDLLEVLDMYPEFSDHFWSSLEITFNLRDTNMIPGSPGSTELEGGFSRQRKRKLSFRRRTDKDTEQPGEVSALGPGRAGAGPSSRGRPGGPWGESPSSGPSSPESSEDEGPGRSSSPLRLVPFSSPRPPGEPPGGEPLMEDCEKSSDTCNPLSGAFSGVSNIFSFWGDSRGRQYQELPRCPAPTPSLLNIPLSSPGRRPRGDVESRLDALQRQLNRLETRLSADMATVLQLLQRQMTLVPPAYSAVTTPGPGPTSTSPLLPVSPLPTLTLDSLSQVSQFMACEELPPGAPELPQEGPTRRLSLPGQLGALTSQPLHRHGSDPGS

| Compound | hERG current change (%, negative = inhibition) at 10uM [%] |
| --- | --- |
| CCN(C(=O)COC(=O)c1cc(-c2ccccc2)nc2c1c(C)nn2-c1ccccc1)C1CCS(=O)(=O)C1 (centres unmarked) | 21.5 |
| O=C(NCc1ccc(Cl)cc1Cl)Nc1ccccc1 | 2.75 |
| COc1ccc(-c2c(-c3cc(OC)cc(OC)c3)n(C)c3ccc(-c4ccc(S(N)(=O)=O)cc4)cc23)cc1 | 14.8 |
| COCCn1c(=NC(=O)CSCC(=O)N2CCOCC2)sc2cc(C)ccc21 | -14.8 |
| CC(=O)N1CCN(S(=O)(=O)c2ccc3c(c2)OCCO3)CC1 | 10.5 |
| CS(=O)(=O)c1ccc2nc(NC(=O)c3ccc(N4CCCC4=O)cc3)sc2c1 | 13.3 |
| Cc1cccc(-n2ccnc2SCC(=O)Nc2ccc3c(c2)OCCO3)c1 | -14 |
| N=c1c(C(=O)NC2CCCCC2)cc2c(=O)n3ccccc3nc2n1Cc1ccc(F)cc1 | -77 |
| CC(CCc1ccco1)NC(=O)c1cc2c(-c3ccccc3F)nn(C)c2s1 (centres unmarked) | -5.86 |
| O=C(Nc1cc(Cl)cc(Cl)c1)N1CCN(C(=O)C2CCCO2)CC1 (centres unmarked) | -26.4 |
| CCN1CCN(c2ccc(S(=O)(=O)N3CCCC3)cn2)CC1 | 16.2 |
| Nc1nc(CN2CCN(Cc3ccccc3)CC2)nc(Nc2ccccc2)n1 | -66.2 |
| CCOC(=O)CSc1nc2c(c(=O)[nH]c(=O)n2C)n1CCc1ccccc1 | -1.16 |
| COc1ccccc1Oc1nc(C)c(C(C)=O)cc1C#N | 14.8 |
| O=C(Nc1ccc(Cl)cc1)c1ccc(Br)cc1F | 14.4 |
| Cc1cccc(NC(=O)CSCC(=O)N(C)CC(=O)Nc2cccc(F)c2)c1 | -3.01 |
| CCOc1ccc(N(CC(=O)Nc2ccc(OC)cc2)S(C)(=O)=O)cc1 | 3.39 |
| COCC(C)N1CCC(n2nccc2NC(=O)CCCc2ccccc2)CC1 (centres unmarked) | -15.2 |
| Clc1cccc(CSc2ccc(-c3cccnc3)nn2)c1 | -67.3 |
| COc1cc(C(CCN2CCOCC2)c2c(OC)cc(OC)c3c(C)cc(=O)oc23)cc(OC)c1OC (centres unmarked) | -79.3 |
| CCOC(=O)C1CCCC(NS(=O)(=O)c2ccc(NC(C)=O)cc2)C1 (centres unmarked) | -2.41 |
| Cc1ccc(Nc2nc(N)nc(CN3CCc4ccccc4C3)n2)cc1 | -72.2 |

| Compound | hERG current change (%, negative = inhibition) at 10uM [%] |
| --- | --- |
| O=c1[nH]c(SCc2ccccc2)nc2ccsc12 | 5.3 |
| COc1ccccc1CC(=O)Nc1ccc(S(=O)(=O)N2CC(C)CC(C)C2)cc1 (centres unmarked) | -7.25 |
| C/C(=C\C(=O)c1ccccc1)NCc1ccc(F)cc1 | -22.7 |
| COc1ccc2oc(C(=O)OCC(=O)N3CCCCC3)c(C)c2c1 | 8.71 |
| O=C(Nc1ccccc1)/C(=C\c1ccc(F)cc1)NC(=O)c1ccco1 | 3.87 |
| Cc1ccc(CN2CC(C(=O)Nc3nnc(SCc4c(Cl)cccc4Cl)s3)CC2=O)cc1 (centres unmarked) | 14.1 |
| Cc1cnc(=O)[nH]c1SCc1cccc([N+](=O)[O-])c1 | 2.35 |
| Cc1cc(C)n2nc(SCCOc3ccccc3F)nc2n1 | -22.7 |
| COCCN(C(=O)CSc1nnc(Nc2ccc(C)cc2)s1)c1c(N)n(CC(C)C)c(=O)[nH]c1=O | -7.66 |
| CCCCC(=O)N1CCCC(c2nc3c(nnn3Cc3cc(C)ccc3C)c(=O)[nH]2)C1 (centres unmarked) | -52.2 |
| COc1cc(C(=O)N/N=C/c2ccc(OC(=O)c3ccccc3Cl)cc2)ccc1O | -10.5 |
| Fc1ccc(CN2CCC(Cc3ccccc3)CC2)cc1F | 2.03 |
| O=C(c1c(F)cccc1F)N1CCN(CCOc2ccccc2)CC1 | -8.2 |
| O=c1[nH]c(CN2CCN(C/C=C/c3ccccc3)CC2)nc2ccccc12 | -65.2 |
| O=C(COc1ccccc1)N1CCN(S(=O)(=O)c2cccc([N+](=O)[O-])c2)CC1 | -47.3 |
| CCC1(O)CC(C(=O)OC)=NN1C(=O)c1ccccc1 (centres unmarked) | 7.94 |
| O=C(Cc1csc(NC(=O)c2ccccc2)n1)NO | 8.93 |
| CCOc1ccc2nc(NCCNC(=O)C3CC3)c(C)cc2c1 | -63.7 |
| O=C(O)CSc1nnc(Cc2ccccc2)n1-c1ccccc1 | 5.74 |
| Cc1ccc2c(C(=O)N3CCN(c4ccccc4)CC3)cc(-c3cccnc3)nc2c1C | 4.03 |
| Cc1ccc(C(=O)Nc2ccc(N3CCN(C(=O)c4ccco4)CC3)cc2)cc1 | 10.4 |
| CCCn1cc(NC(=O)c2cc(-c3ccccc3)on2)cn1 | -21.5 |
